Compound activity: PubChem, several laboratories
The list is not random: actives were taken first. Their share in the collection is about 2.5%.
EBV LMP1 NFkB = EBV LMP1-driven NF-kappaB luciferase reporter inhibitors, primary screen, cell-based, luminescence, single point. AID 504558, 2011. LMP1-induced NF-kappaB luciferase reporter cells. inhibition, % at 12.5 µM. 350,000 tested, 0.69% active; in the data active means inhibition above about 41%
LGR2 inh = inhibitors of bursicon-induced LGR2 CRE-luciferase signal, primary screen, cell-based, HEK293, CRE-luciferase reporter, bursicon stimulation. Drosophila bursicon receptor LGR2 (rickets). bursicon-stimulated, 4 h. inhibition, % at 9.99 µM. 380,000 tested, 0.35% active. AID 720647, 2013;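 active means drop in luminescence signal, shown as inhibition above about 50% in the replicate tests, limit read from the data, passing the limit was not always enough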;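 further: agonist challenge used bursicon conditioned medium at about half maximal strength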
EWS-Fli inh = EWS/Fli-driven NR0B1 reporter inhibitors, primary screen, A673 cells, NR0B1 luciferase, luminescence, MLPCN library; viability-normalised; inhibition, % at 12.6 µM; 350,000 tested, 0.67% active; AID 651661, 2012;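 active means mean inhibition of at least 50% after viability correction, with every replicate also passing that limit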;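 further: firefly luciferase signal divided by Alamar Blue viability fluorescence both relative to DMSO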
TWEAK-Fn14 inh = inhibitors of TWEAK-Fn14 signaling, primary screen, luciferase reporter cells, uHTS; TWEAK-stimulated Fn14 reporter cells, luciferase luminescence, 8 h; inhibition, % at 10 µM; 360,000 tested, 2% active; AID 1159606, 2016; in the data active means inhibition above about 50%
TROY signal inh = inhibitors of TROY-driven NF-kB signaling, primary screen, Q293 LMP1-TROYcd cells, NF-kB luciferase, uHTS. 360,000 tested, 0.98% active. Q293 LMP1-TROYcd NF-kB luciferase reporter, 4 h. inhibition, % at 10 µM. AID 1347056, 2019;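 active means compounds whose plate-normalised and pattern-corrected inhibition of the luciferase reporter signal at the single screening dose is 50% or more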
Large screens that a line does not name were inactive; ! = not confirmed by another sample.

CCCNC(=O)Nc1ccc2c(c1)C(=O)N(C)[C@@H]1CC[C@@H](CC(=O)O)O[C@@H]1CO2	none (no result: EBV LMP1 NFkB, TWEAK-Fn14 inh, TROY signal inh)
Cc1c(-c2ccccc2)oc2c(C(=O)N3CCN(c4ccc([N+](=O)[O-])cc4)CC3)cccc2c1=O	TWEAK-Fn14 inh 75
C[C@@H]1CN([C@H](C)CO)C(=O)c2cc(-c3ccc(C(=O)N(C)C)cc3)cnc2O[C@H]1CN(C)C	none (no result: EBV LMP1 NFkB, TWEAK-Fn14 inh, TROY signal inh)
C[C@H](CO)N1C[C@H](C)[C@@H](CN(C)C(=O)C2CC2)Oc2cc(C#CCN(C)C)ccc2S1(=O)=O	none (no result: EBV LMP1 NFkB, TWEAK-Fn14 inh, TROY signal inh)
Cc1ccc2nc(-c3sc4nc(C)ccc4c3N)[nH]c2c1	TWEAK-Fn14 inh 71.2 (no result: LGR2 inh, EWS-Fli inh)
Cc1ccc(S(=O)(=O)Nc2cccc3c2O[C@@H](CN(C)S(=O)(=O)c2cccs2)[C@H](C)CN([C@@H](C)CO)C3=O)cc1	none (no result: EBV LMP1 NFkB, TWEAK-Fn14 inh, TROY signal inh)
CCC(=O)NC(c1cc(Cl)c2cccnc2c1O)C(C)C (stereo not given)	EBV LMP1 NFkB 47
CCCC#Cc1ccc([C@@H]2[C@H](CO)N3CCCCN(S(=O)(=O)Cc4ccccc4)C[C@@H]23)cc1	EWS-Fli inh 58.7 (no result: EBV LMP1 NFkB, TWEAK-Fn14 inh, TROY signal inh)
COC(=O)C1=CN(c2ccc3c(c2)OCO3)C(N)=C(C#N)C1c1cccc(F)c1 (stereo not given)	EWS-Fli inh 56 (no result: EBV LMP1 NFkB, TWEAK-Fn14 inh, TROY signal inh)
C=CC[C@@H](CC(=O)N(CCO)Cc1ccccc1)C(=O)N[C@H](COC(=O)[C@@H](CC=C)Cc1ccc(F)cc1)c1ccccc1	none
COc1ccc(NC(=O)Nc2cccc3c2O[C@@H](CN(C)Cc2ccccc2)[C@@H](C)CN([C@H](C)CO)C3=O)cc1	none (no result: EBV LMP1 NFkB, TWEAK-Fn14 inh, TROY signal inh)
CNC(=S)Nc1ccc2nc(C)c(C)nc2c1	EBV LMP1 NFkB 50 (no result: LGR2 inh, EWS-Fli inh)
Cc1ccc(C(=O)NNC(=O)Cc2nc3nc(C)cc(C)n3n2)cc1	none (no result: EBV LMP1 NFkB)
N#Cc1ccc(-c2ccc(C3[C@@H]4CN(C(=O)C5CCCC5)C[C@H]3N4)cc2)cc1 (stereo not given in full)	none (no result: EBV LMP1 NFkB, TWEAK-Fn14 inh, TROY signal inh)
CCN1CCN(Cc2ccc(NC(=O)c3ccc(C)c(NC(=O)c4nccn4C)c3)cc2C(F)(F)F)CC1	EBV LMP1 NFkB 47
COc1cccc(-c2ccc(C3[C@@H]4CN(C(=O)c5cnccn5)C[C@H]3N4)cc2)c1 (stereo not given in full)	EWS-Fli inh 52! (no result: EBV LMP1 NFkB, TWEAK-Fn14 inh, TROY signal inh)
COc1ccc(C2CC(O)(c3ccccc3)Oc3cc(OC)c(OC)c(OC)c32)cc1 (stereo not given)	none
CC(C)(C)n1[nH]c2c3c(ccc2c1=O)C(=O)c1ccccc1C3=O	TWEAK-Fn14 inh 63.9 (no result: LGR2 inh, EWS-Fli inh)
C(=C\c1ccccc1)/CN1CCN(C(c2cccs2)c2nnnn2-c2ccc3c(c2)OCCO3)CC1 (stereo not given)	none (no result: EBV LMP1 NFkB)
C[C@H]1CN([C@@H](C)CO)C(=O)c2cc(Br)cnc2O[C@H]1CN(C)C(=O)C1CCOCC1	none (no result: EBV LMP1 NFkB, TWEAK-Fn14 inh, TROY signal inh)
Cc1cccc(NC2=C/C(=N/S(=O)(=O)c3cccs3)c3ccccc3C2=O)c1	TWEAK-Fn14 inh 97.2 (no result: EWS-Fli inh)
CCOC(=O)N1CCC(N2C(=O)c3ccccc3C2Nc2ccc3c(c2)OCCO3)CC1 (stereo not given)	TWEAK-Fn14 inh 84.8, TROY signal inh 65.5
C[C@@H]1CN([C@@H](C)CO)C(=O)Cc2cc(NC(=O)CCN3CCOCC3)ccc2O[C@@H]1CN(C)C(=O)Nc1ccc(F)cc1	none (no result: EBV LMP1 NFkB, TWEAK-Fn14 inh, TROY signal inh)
Cc1cc(C(=O)COc2cccnc2[N+](=O)[O-])c(C)n1-c1ccccc1	EBV LMP1 NFkB inconclusive, TWEAK-Fn14 inh 90
COc1ccccc1NC(=O)N1CCCCN2[C@@H](CO)[C@@H](c3ccc(-c4cccc(C)c4)cc3)[C@@H]2C1	EWS-Fli inh 57 (no result: EBV LMP1 NFkB, TWEAK-Fn14 inh, TROY signal inh)
O=C(C1CCCC1)N1CCCCN2[C@@H](CO)[C@H](c3ccc(C#CC4CC4)cc3)[C@@H]2C1	none (no result: EBV LMP1 NFkB, LGR2 inh, TWEAK-Fn14 inh, TROY signal inh)
COc1ccc(/C=N/Nc2nc3ccccc3[nH]2)cc1OC	none
C[C@@H]1CN([C@H](C)CO)C(=O)Cc2cc(NS(=O)(=O)c3ccccc3)ccc2O[C@@H]1CN(C)CC1CCCCC1	EWS-Fli inh 64 (no result: EBV LMP1 NFkB, TWEAK-Fn14 inh, TROY signal inh)
Cc1ccc(SCC(=O)NC2CCS(=O)(=O)C2)cc1C (stereo not given)	none
CC=Cc1ccc2n(c1=O)C[C@@H]1[C@@H](CO)[C@H](C(=O)N(C)C)N(C(=O)CC)[C@H]21 (mixture of isomers)	none (no result: EBV LMP1 NFkB, TWEAK-Fn14 inh, TROY signal inh)
CC(=O)c1cccc(S(=O)(=O)N2CCC(C(=O)Nc3cccc(C(=O)NC4CC4)c3)CC2)c1	TROY signal inh 62
CN(C)c1ccc(C2Nc3ccccc3C(=O)N2CCCN2CCOCC2)cc1 (stereo not given)	TWEAK-Fn14 inh 56
COCC(=O)N1C[C@@H](C)[C@H](OC)CN(C)C(=O)c2ccc(NC(=O)c3ccccc3)cc2OC[C@H]1C	none (no result: EBV LMP1 NFkB, TWEAK-Fn14 inh, TROY signal inh)
COc1ccc2nc3n(c(=O)c2c1)-c1ncccc1C(=O)NC3CC(C)C (stereo not given)	TWEAK-Fn14 inh 76
C[C@@H]1CN([C@@H](C)CO)S(=O)(=O)c2ccc(C3=CCCCC3)cc2O[C@@H]1CN(C)S(=O)(=O)c1cn(C)cn1	none (no result: EBV LMP1 NFkB, TWEAK-Fn14 inh, TROY signal inh)
CC(NC(=O)OCc1ccccc1)C(=O)Oc1cc2oc(=O)cc(-c3ccccc3)c2cc1Cl (stereo not given)	TWEAK-Fn14 inh 71
O=C(Cc1ccc(Cl)cc1)NCC(=O)N1CCCCC1	EBV LMP1 NFkB 45
Cc1nc(N2CCN(Cc3ccccc3)CC2)nc2c1C(=O)CCC2	none (no result: LGR2 inh, EWS-Fli inh)
COc1ccc(C(=O)NCCn2cc(SCC(=O)Nc3cc(C)on3)c3ccccc32)cc1OC	none (no result: LGR2 inh, EWS-Fli inh)
